Screens from PubChem BioAssay.
This is one part of a sample in which hits are shown more often than they occur.
Shiga toxin inh = Shiga toxin inhibition; Vero cells, Shiga toxin protein synthesis inhibition reporter; inhibition, % at 38.7 µM; hit rate 9.2% among 290,000; in the data active = inhibition mostly above about 28%, no sharp cut-off; inactive = mostly below about 43%; note: 0% is about no effect
LASV entry inh = Lassa virus entry inhibition; Lassa virus pseudotype entry inhibition, cell reporter; Potency, µM (highest dose often 37.9 µM), for inactives: at the top dose activity change, negative = inhibition, most hits filed as inhibitors; hit rate 1.2% among 300,000; calls by dose curve; tested in HEK293 cells; note: potency is the fitted concentration of half-maximal effect; % is set by controls: 0 for no effect and ±100 for the full control effect; nearly all actives have a fitted effect of over 50% in size
MARV entry inh = inhibitors of Marburg virus binding or cell entry; Potency, µM (doses to about 37.8 µM), inactives show at the highest dose activity change, negative = inhibition, hits mostly inhibitors; Marburg virus pseudotyped entry inhibition, cell reporter; AID 540276; hit rate 1.8% among 300,000; calls by dose curve; tested in HEK293 cells; note: potency is the fitted concentration of half-maximal effect; % is set by controls: 0 for no effect and ±100 for the full control effect
AMA1-RON2 inh = disrupts binding of P. falciparum AMA1 to RON2. AlphaScreen AMA1-biotinylated RON2 peptide binding. Potency, µM (doses to about 58.2 µM), for inactives: top-dose activity change, negative = inhibition, most hits filed as inhibitors. hit rate 0.2% among 360,000. AID 720542; active = well fitted inhibition curve with a large enough effect; inconclusive = small, poorly fitted or top-dose-only effect; inactive = no such curve, though single readings can be large or run the other way;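 note: potency is the fitted concentration of half-maximal effect; 0% = vehicle wells and -100% = peptide control; nearly all actives have a fitted effect of over 45% in size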
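AMA1 (3D7) with his tag at 25 nM final met compounds first, then biotinylated RON2 peptide at 25 nM; detection used donor plus acceptor beads, 10 µg/mL apiece, read by AlphaScreen after 30 min at room temperature.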
CHX counter = counter-screen hit for Shiga toxin inhibitors, cycloheximide; AID 2314; hit rate 12% among 300,000; cell reporter, cycloheximide protein synthesis inhibition counterscreen; max response, %; in the data active = max response mostly above about 13%, no sharp cut-off; inactive = mostly below about 14%; note: read at 38.3 µM for the half of the compounds with a filed dose; 0% is about no effect
The depositor's hits bear a star; ? = inconclusive; . = no result given; + = active, no number; [ ] = remark or other dose.

SMILES	Shiga toxin inh	LASV entry inh	MARV entry inh	AMA1-RON2 inh	CHX counter
CCN(CC)S(=O)(=O)c1cccc(NC(=O)Nc2cccc(C(F)(F)F)c2)c1	-7	16µM*	15µM*	-5%	5
CCCCc1nc2cc(C(=O)NC3CCOC(C)(C)C3)ccc2o1 (stereo unspecified)	-1	.	.	4%	9
CCOC(=O)CCn1nc(C)c2c(C)n(-c3ccccc3)nc2c1=O	.	9%[46.1 µM]	-4%[46.1 µM]	.	.
CC(C)C(=O)Nc1cccc(-c2cnc3ccccc3n2)c1	35	-2%	?	-1%	21*
CCN1CCN(C(c2cccnc2)c2c(NC(=O)c3ccco3)sc(C)c2C)CC1 (stereo unspecified)	.	.	.	-7%	.
Cc1nc2cc(C(=O)O)ccc2s1	133*	?	?	15%	44*
C=CCNC(=O)Nc1ccc2nc(C)sc2c1	24	?	8%[46.1 µM]	-9%	14
COc1ccc(C(=O)NCCNC(=O)c2cc(OCC(F)(F)F)ccc2OCC(F)(F)F)cc1	-4	10%	-11%	12%	-1
CN(C)C(=S)Nc1nc2ccccc2s1	104*	.	.	34%	38*
C/C(CC(=O)Nc1cccnc1)=N\NC(=O)C(C)Oc1ccc(Cl)cc1Cl (stereo unspecified)	11	-15%	?	30%	10
CCCCC(=O)Nc1ccc2c(c1)oc1ccccc12	73*	?	-1%	1%	25*
Cn1nc(C(=O)Nc2sc3c(c2C#N)CCCC3)ccc1=O	67	-3%	19%[14.2 µM]	-10%	27*
O=C(Nc1cccc(F)c1)Nc1nnc([C@@H]2O[C@H](CO)[C@@H](O)[C@H]2O)s1	.	.	.	-3%	.
COc1ccc(C(=O)NCC2CCCO2)cc1 (stereo unspecified)	54*	?	12%	-21%	36*
Cn1cccc1/C=N/N1CCN(Cc2ccc(Cl)cc2)CC1	43	-23%[46.1 µM]	-15%[46.1 µM]	?	8
O=C(c1ccc2c(Cl)c3c(nc2c1)CCCC3)N1CCN(c2ccccc2)CC1	.	-1%[46.1 µM]	-23%[46.1 µM]	.	.
Cc1cccc(NS(=O)(=O)c2ccc3c(c2)OCC(C(=O)N2CCCC2)O3)c1C (stereo unspecified)	.	-9%[46.1 µM]	.	.	.
Cc1ccccc1NC(=O)CC(=O)c1ccccc1	22	.	.	-1%	18*
Cc1cc([N+](=O)[O-])c2ccccc2c1NS(=O)(=O)c1ccccc1	.	0%[46.1 µM]	3%[46.1 µM]	-25%	.
Cc1ccc(-c2nnc(CSc3nncn3N)o2)cc1	35	4%	?	9%	19*
O=C(NCc1ccccc1F)c1ccc2c(c1)OCCO2	.	-14%	16%	7%	23*
COC(=O)Cn1cc(C(=O)c2ccccc2F)c2ccccc21	1	?	?	-2%	-2
Cc1ccccc1N1C(=O)CC1(C#N)c1ccc(OCc2ccccc2)cc1 (stereo unspecified)	10	10µM*	?	-7%	1
COc1cc(C(F)(F)F)ccc1C(=O)NCCc1ccco1	80*	.	.	-15%	68*
Cc1cccc(C)c1N(CC(=O)NCc1ccco1)C(=O)CNS(=O)(=O)c1ccc(F)cc1	17	-29%	8.9µM*	12%	2
SMILES	Shiga toxin inh	LASV entry inh	MARV entry inh	AMA1-RON2 inh	CHX counter
COc1ccc(OCCNC(=O)c2ccccc2Cl)cc1	28	.	.	7%	11
Nc1nc(-c2cccs2)cs1	69	23%	24%	-3%	34*
CCOc1ccc(-c2cc3nc(C4CCN(C(=O)OC(C)(C)C)CC4)c(C(=O)Nc4c(C)cccc4C)cn3n2)cc1	.	-4%[46.1 µM]	7.1µM*	.	.
CC1CCN(C(=S)Nc2ccc(F)cc2)CC1	17	?	?	12%	-2
Cc1cccc(OCCOCCn2c(-c3ccc(Cl)cc3)nc3ccccc3c2=O)c1C	.	16%[46.1 µM]	0%[46.1 µM]	.	.
COc1ccc(Nc2ncc3c(n2)CC(c2ccc(OC)cc2)CC3=O)cc1 (stereo unspecified)	4	?	?	-5%	-2
O=C(c1cc2ccccc2oc1=O)N1CCN(c2ncccn2)CC1	86*	?	?	0%	34*
O=C(CNC(=O)c1ccccc1)OCC(=O)c1cccs1	4	25%[46.1 µM]	-3%[46.1 µM]	-3%	8
Cc1cc(Cl)n2c(nc3ccccc32)c1C#N	17	?	4.5µM*	10%	-2
CCOc1cc(CNc2nn[nH]n2)ccc1OCC(=O)NC(C)(C)C	-8	11%[46.1 µM]	0%[46.1 µM]	24%	-3
CCN(Cc1ccc(OC)c(F)c1)C(=O)c1cc2ccccc2o1	9	13%[46.1 µM]	8%[46.1 µM]	3%	18*
CCCOC1CCCN(C(=O)CCc2nnc(Cc3cccc(C)c3)o2)C1 (stereo unspecified)	95*	7%[46.1 µM]	?	2%	47*
O=S(=O)(c1ccc(Cl)cc1)N1c2ccccc2Oc2nc3ccccc3nc21	21	-11%	-9%	-16%	8
Cc1ccsc1C(=O)NCCc1c[nH]c2ccccc12	73*	-7%[46.1 µM]	4%[46.1 µM]	-7%	36*
N#Cc1nc(Cc2ccccc2)oc1NCCN1CCOCC1	32	1%	?	-2%	26
CCOC(=O)C1=CN(Cc2cccc(-c3ccc(Cl)nc3)c2)S(=O)(=O)N(C)C1C (stereo unspecified)	.	.	.	-3%	.
CCCCCC(=O)N/N=C(\C)c1ccccn1	18	?	7.1µM*	28%	5
Cc1ccc(-c2cc3ccccc3nc2N)cc1	71*	.	.	4%	18*
CN(C)CCNC(=S)Nc1ccccc1Cl	-5	19%	-13%	15%	-5
Cc1ccc(C(C)C)c(OCCCn2c(=O)oc3ccccc32)c1	.	25%[46.1 µM]	-24%[46.1 µM]	.	.
O=C(c1cc2ccccc2oc1=O)N1CCCC1	-1	0%	?	7%	-4
CCOc1ccc(OCc2ccc(C(=O)N(CC)CC)cc2)cc1	122*	.	.	-12%	32*
CCOc1ccccc1/C=N/NC(=O)c1ccc(Cn2cc([N+](=O)[O-])cn2)o1	-6	-1%	-8%	-4%	-2
Cc1nc(Nc2ccc(S(N)(=O)=O)cc2)sc1C(=O)Nc1ccccc1	-9	?	-29%[46.1 µM]	-1%	-2
CCOc1ccc2[nH]c3c(NCCO)ncnc3c2c1	36	.	.	-8%	20*
SMILES	Shiga toxin inh	LASV entry inh	MARV entry inh	AMA1-RON2 inh	CHX counter
Cc1ccc(NC(=O)/C=C/c2ccc([N+](=O)[O-])s2)c(C)c1	+	?	?	-12%	22*
O=C1NC(=O)/C(=C/c2ccc(O)cc2)S1	75*	-13%	9%	-18%	36*
O=C(NC1(Cc2ccccc2)CCN(Cc2ccc(-c3ccccc3)cc2)C1=O)c1ccccc1 (stereo unspecified)	.	.	-1%	-7%	.
COc1ccc(S(=O)(=O)N2N=C(c3ccc(NS(C)(=O)=O)cc3)CC2c2ccco2)cc1 (stereo unspecified)	23	0.65µM*	10%	-9%	6
CCN(CC)CCC(c1ccc2c(c1)OCO2)c1c(OC)cc(OC)c2c(C)cc(=O)oc12 (stereo unspecified)	-13	.	.	.	9
C/C(=N/N1CCN(c2ccccn2)CC1)c1cccc([N+](=O)[O-])c1	22	?	11%	-25%	15*
CCCNC(=O)OC[C@@H]1O[C@H](CCO/N=C(\C)CCN2CCCCc3nc(C)c(C)cc32)C=C[C@@H]1Oc1ccc(OC)cc1	.	.	-26%[14.2 µM]	.	.
O=c1c2ccccc2oc2ccc(NCCCn3ccnc3)cc12	54*	.	.	-26%	33*
